Test results as given in PubChem BioAssay (Tox21).
Inconclusive results are not listed. The source made the active and inactive calls. Unless noted, calls come from the whole dose curve; as a rule, active = well fitted curve in the direction sought with a large enough effect in the repeat runs; inconclusive = weak or mixed curves; inactive = no such curve, though single readings can be large; an effect the other way counts as inactive or inconclusive.

How the values were obtained:
[1] = molecular target: Estrogen receptor beta (Homo sapiens) (UniProt Q92731); experiment: qHTS assay to identify small molecule antagonists of the estrogen receptor beta (ER-beta) signaling pathway (AID 1259378; active = well fitted inhibition curve with a large enough effect in the signal ratio in the repeat runs, not every such curve was filed as active; the % refers to the signal ratio)
Method in brief: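 ER-beta-UAS-bla HEK293T (GripTite) cells in 2% charcoal-stripped FBS medium were preincubated 6 hr at 37C, dosed with compound, then stimulated with 1 nM E2 (final) for 16 hr; beta-lactamase reporter read by B/G FRET fluorescence after 2 hr substrate loading.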

[2] = qHTS assay to identify small molecule agonists of the androgen receptor (AR) signaling pathway in the presence of an antagonist - cell viability counter screen (AID 1259379);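 note: MDA-kb2 human breast cancer cells carrying an MMTV luciferase reporter; series mostly up to about 92 µM; nearly all actives have a fitted effect of over 25% in size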
Method in brief: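 Each compound was tested at 15 concentrations on MDA-kb2 cells in the presence of 3.0uM nilutamide. Viability was measured by CellTiter-Fluor fluorescence after a 16 hr incubation at 37C in a CO2-free atmosphere.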

[3] = qHTS assay to identify small molecule agonists of the estrogen receptor beta (ER-beta) signaling pathway - cell viability counter screen (AID 1259380); note: nearly all actives have a fitted effect of over 30% in size
Method in brief: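 Compounds dissolved in DMSO were pin-transferred onto ER-beta-UAS-bla HEK293T cells that had settled 6 hr, and exposure ran 16 hr at 37C. Following the reporter read, CellTiter-Glo luminescence after 30 min at room temperature indicated cytotoxicity.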

[4] = molecular target: Androgen receptor (Homo sapiens) (UniProt P10275); experiment: qHTS assay to identify small molecule agonists of the androgen receptor (AR) signaling pathway in the presence of an antagonist (AID 1259381; calls by dose curve; note: nearly all actives have a fitted effect of over 15% in size)
Method in brief: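 Plated MDA-kb2 cells (3,000/well) were pre-incubated 5hr, given nilutamide (3.0uM final) or buffer, then dosed with compounds in DMSO at 15 concentrations. Luciferase activity was quantified by luminescence after 16hr at 37C.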

[5] = qHTS assay to identify small molecule antagonists of the estrogen receptor beta (ER-beta) signaling pathway - cell viability counter screen (AID 1259382); note: series mostly up to about 92 µM; nearly all actives have a fitted effect of over 55% in size
Method in brief: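 CellTiter-Glo ATP luminescence measured after the LiveBLAzer read in the same wells; ER-beta-UAS-bla HEK293T cells, 16 hr compound treatment with 1nM 17-beta-estradiol agonist at 37C, 5% CO2.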

[6] = molecular target: Estrogen receptor (Homo sapiens) (UniProt P03372); experiment: qHTS assay to identify small molecule agonists of the estrogen receptor alpha (ER-alpha) signaling pathway in the presence of an antagonist (AID 1259383; calls by dose curve; note: top concentration of the series differs between compounds; nearly all actives have a fitted effect of over 15% in size)
Method in brief: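 Luminescent ERE-luciferase reporter, VM7Luc4E2 cells (endogenous ER-alpha); 10.0nM ICI-182,780 final; 15-point compound titration; 22hr at 37C; ONE-Glo, 30min RT.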

[7] = qHTS assay to identify small molecule agonists or antagonists of the thyroid stimulating hormone receptor (TSHR) signaling pathway - wild type cell line counter screen (AID 1259384; calls by dose curve)
Method in brief: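 Wild-type HEK293 cells were plated 18 h at 37 C/5% CO2, pin-dosed with compound plus Ro20-1724 medium, held 30 min at room temperature, then given cAMP-d2 and anti-cAMP-cryptate; fluorescence was read after 1 h. Fifteen concentrations, triplicate.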

[8] = molecular target: Thyrotropin receptor (Homo sapiens) (UniProt P16473); experiment: qHTS assay to identify small molecule antagonists of the thyroid stimulating hormone receptor (TSHR) signaling pathway (AID 1259385; calls by dose curve; note: nearly all actives have a fitted effect of over 20% in size)
Method in brief: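 TSHR-HEK293 cells were plated and held 18 h at 37C/5% CO2, then given compound plus Ro20-1724 and stimulated with TSH at 1.5 ng/mL final. After 30 min at room temperature, cAMP was detected with cAMP-d2/anti-cAMP-cryptate (1 h) by fluorescence.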

[9] = molecular target: Progesterone receptor (Homo sapiens) (UniProt P06401); experiment: qHTS assay to identify small molecule agonists of the progesterone receptor (PR) signaling pathway (AID 1346784; calls by dose curve; note: nearly all actives have a fitted effect of over 30% in size)
Method in brief: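 Reporter assay, GripTite PR-UAS-bla HEK 293T cells: 16 hr exposure to DMSO-dissolved compounds at 37C, 5% CO2, in steroid-depleted (2% charcoal-stripped FBS) medium; beta-lactamase measured by FRET fluorescence.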

[10] = qHTS assay to identify small molecule agonists of the estrogen receptor alpha (ER-alpha) signaling pathway in the presence of an antagonist - cell viability counter screen (AID 1259386);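 note: series mostly up to about 92 µM; cells exposed to compounds for 22 h at 37 °C before the viability read; nearly all actives have a fitted effect of over 30% in size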
Method in brief: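 Using estrogen-depleted VM7Luc4E2 cells, the 15-concentration compound series was applied together with 10.0nM ICI-182,780 and incubated 22hr at 37C/5% CO2. Cell viability was then scored by CellTiter-Fluor.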
% is set by controls: 0 for no effect and ±100 for the full control effect.

Estrogen receptor (Homo sapiens), sequence (P03372 whole entry, looked up): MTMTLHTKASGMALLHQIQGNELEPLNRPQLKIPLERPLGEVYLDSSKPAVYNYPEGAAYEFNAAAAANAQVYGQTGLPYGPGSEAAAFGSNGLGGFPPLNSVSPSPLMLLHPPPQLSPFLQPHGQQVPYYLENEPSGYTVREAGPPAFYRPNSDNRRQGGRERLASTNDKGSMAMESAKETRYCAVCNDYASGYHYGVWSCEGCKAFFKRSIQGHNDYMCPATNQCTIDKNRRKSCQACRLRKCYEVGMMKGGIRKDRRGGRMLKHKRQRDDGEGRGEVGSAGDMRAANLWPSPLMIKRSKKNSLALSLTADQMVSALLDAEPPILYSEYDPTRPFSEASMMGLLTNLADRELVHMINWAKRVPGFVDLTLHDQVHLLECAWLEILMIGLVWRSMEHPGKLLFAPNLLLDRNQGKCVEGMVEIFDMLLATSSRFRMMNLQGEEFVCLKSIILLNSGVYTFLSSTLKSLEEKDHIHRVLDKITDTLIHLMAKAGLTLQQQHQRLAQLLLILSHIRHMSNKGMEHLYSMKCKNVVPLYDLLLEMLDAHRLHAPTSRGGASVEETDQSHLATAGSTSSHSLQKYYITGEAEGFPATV
Androgen receptor (Homo sapiens), sequence (P10275 whole entry, looked up): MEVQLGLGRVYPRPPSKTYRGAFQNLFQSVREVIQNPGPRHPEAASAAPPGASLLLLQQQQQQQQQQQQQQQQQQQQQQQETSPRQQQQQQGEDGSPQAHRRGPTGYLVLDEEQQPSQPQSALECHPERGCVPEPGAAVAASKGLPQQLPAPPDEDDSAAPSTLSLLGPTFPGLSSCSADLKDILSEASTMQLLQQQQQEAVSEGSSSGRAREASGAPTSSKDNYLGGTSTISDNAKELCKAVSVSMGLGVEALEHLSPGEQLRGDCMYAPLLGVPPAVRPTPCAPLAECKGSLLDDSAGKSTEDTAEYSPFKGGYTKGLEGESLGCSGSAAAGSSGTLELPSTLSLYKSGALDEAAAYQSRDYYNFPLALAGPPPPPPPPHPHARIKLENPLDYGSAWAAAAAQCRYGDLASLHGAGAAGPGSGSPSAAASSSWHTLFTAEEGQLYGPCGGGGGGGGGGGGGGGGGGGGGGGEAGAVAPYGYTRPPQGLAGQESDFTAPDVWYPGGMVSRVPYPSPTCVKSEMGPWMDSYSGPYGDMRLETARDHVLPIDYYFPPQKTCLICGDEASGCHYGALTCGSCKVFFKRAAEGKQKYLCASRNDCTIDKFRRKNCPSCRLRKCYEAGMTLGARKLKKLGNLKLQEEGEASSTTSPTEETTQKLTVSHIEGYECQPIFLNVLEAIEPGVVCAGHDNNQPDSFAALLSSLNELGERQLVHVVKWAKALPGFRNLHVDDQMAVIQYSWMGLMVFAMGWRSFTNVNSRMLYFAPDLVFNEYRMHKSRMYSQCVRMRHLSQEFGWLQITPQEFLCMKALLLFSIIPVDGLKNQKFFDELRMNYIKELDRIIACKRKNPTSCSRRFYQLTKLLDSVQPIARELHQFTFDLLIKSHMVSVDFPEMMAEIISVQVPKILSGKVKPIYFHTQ
Thyrotropin receptor (Homo sapiens), sequence (P16473 whole entry, looked up): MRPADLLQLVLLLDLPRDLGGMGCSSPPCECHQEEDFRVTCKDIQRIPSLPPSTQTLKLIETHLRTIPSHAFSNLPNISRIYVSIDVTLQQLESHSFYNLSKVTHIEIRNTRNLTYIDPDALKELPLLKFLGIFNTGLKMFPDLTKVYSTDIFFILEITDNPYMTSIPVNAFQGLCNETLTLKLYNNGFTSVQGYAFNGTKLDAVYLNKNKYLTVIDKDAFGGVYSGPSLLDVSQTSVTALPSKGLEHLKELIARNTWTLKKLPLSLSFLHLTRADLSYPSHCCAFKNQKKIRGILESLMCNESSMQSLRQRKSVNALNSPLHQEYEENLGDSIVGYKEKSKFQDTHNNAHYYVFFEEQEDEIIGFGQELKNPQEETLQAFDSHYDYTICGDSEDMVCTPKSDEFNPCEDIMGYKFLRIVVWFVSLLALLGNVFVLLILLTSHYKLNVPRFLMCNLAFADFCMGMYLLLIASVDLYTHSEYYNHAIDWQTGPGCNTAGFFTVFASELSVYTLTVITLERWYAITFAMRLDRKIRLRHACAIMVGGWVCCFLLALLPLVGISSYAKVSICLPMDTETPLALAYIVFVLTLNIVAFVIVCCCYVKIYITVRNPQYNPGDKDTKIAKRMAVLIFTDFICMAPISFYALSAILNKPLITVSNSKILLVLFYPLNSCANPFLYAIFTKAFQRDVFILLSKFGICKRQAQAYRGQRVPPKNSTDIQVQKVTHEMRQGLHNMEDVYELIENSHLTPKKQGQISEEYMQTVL
Estrogen receptor beta (Homo sapiens), sequence (Q92731 whole entry, looked up): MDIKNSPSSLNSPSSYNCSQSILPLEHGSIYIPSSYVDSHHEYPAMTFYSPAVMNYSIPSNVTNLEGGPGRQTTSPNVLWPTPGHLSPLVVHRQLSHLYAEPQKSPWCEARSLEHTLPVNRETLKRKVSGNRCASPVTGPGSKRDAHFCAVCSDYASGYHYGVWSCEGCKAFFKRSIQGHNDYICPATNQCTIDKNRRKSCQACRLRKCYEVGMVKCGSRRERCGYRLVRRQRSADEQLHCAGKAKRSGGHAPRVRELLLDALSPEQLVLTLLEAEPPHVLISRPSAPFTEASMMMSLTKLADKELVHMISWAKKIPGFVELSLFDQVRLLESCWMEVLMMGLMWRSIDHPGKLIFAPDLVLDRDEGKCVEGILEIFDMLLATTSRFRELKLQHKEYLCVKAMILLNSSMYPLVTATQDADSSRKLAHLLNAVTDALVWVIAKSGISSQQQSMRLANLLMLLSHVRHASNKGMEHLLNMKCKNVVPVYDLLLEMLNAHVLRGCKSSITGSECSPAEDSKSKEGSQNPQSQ
Progesterone receptor (Homo sapiens), sequence (P06401 whole entry, looked up): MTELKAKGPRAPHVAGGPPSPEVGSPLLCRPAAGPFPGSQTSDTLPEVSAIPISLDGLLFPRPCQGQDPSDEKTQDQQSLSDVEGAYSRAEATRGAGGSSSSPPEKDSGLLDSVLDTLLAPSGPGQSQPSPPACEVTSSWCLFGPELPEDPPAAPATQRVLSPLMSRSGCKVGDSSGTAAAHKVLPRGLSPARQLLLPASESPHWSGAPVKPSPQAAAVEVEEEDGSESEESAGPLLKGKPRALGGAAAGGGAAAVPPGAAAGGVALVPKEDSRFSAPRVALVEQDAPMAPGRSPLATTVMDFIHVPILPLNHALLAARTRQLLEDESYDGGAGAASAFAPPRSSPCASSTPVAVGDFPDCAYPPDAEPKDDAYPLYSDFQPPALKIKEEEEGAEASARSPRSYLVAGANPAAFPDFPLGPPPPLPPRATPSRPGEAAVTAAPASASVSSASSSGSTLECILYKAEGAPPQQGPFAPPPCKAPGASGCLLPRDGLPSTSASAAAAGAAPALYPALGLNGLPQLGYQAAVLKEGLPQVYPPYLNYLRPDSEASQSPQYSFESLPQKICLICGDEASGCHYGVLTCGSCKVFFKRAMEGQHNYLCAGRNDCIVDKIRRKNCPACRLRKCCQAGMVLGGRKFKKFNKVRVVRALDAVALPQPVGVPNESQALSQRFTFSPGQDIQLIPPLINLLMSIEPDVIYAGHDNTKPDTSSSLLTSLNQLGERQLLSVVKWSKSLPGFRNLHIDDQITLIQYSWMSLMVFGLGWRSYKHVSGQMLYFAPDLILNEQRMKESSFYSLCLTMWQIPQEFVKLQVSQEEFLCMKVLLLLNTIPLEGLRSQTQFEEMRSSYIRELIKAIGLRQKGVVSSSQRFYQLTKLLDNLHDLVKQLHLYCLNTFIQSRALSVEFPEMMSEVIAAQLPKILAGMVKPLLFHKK

O=C(O)C(=O)Cc1ccccc1
inactive: outcome [1] | Potency [2] | Potency [3] | Potency [4] | outcome [5] | outcome [6] | outcome [7] | outcome [8] | Potency [9]

C=C1CC/C=C(\C)CC[C@@H]2[C@@H]1CC2(C)C
inactive: outcome [1] | Potency [2] | Potency [3] | outcome [5] | outcome [6] | outcome [7] | outcome [8] | Potency [10]

CC(CO)c1ccccc1 (centres undefined)
inactive: outcome [1] | Potency [2] | Potency [3] | Potency [4] | outcome [5] | outcome [6] | outcome [7] | outcome [8] | Potency [10] | Potency [9]

O=C(NCCc1c[nH]c2ccccc12)c1cccnc1
inactive: outcome [1] | Potency [2] | Potency [3] | Potency [4] | outcome [5] | outcome [6] | outcome [7] | outcome [8] | Potency [10] | Potency [9]

Nc1ncnc(Nc2ccccc2)n1
inactive: outcome [1] | Potency [2] | Potency [3] | outcome [5] | outcome [6] | outcome [7] | outcome [8] | Potency [10] | Potency [9]

CCCCCCCCOS(=O)(=O)O
inactive: outcome [1] | Potency [2] | Potency [3] | outcome [5] | outcome [6] | outcome [7] | outcome [8] | Potency [10] | Potency [9]

NS(=O)(=O)c1ccc(NC(=O)CCC(=O)O)cc1
inactive: outcome [1] | Potency [2] | Potency [3] | outcome [5] | outcome [6] | outcome [7] | outcome [8] | Potency [10] | Potency [9]

CC(S)C(=O)NCC(=O)O (centres undefined)
inactive: outcome [1] | Potency [2] | Potency [3] | Potency [4] | outcome [5] | outcome [7] | outcome [8] | Potency [10] | Potency [9]

CC(C)NCC(O)COc1cccc2[nH]ccc12 (centres undefined)
inactive: outcome [1] | Potency [2] | Potency [3] | Potency [4] | outcome [5] | outcome [7] | outcome [8] | Potency [10]

CCN(CC)CC(=O)Nc1c(C)cccc1C
inactive: outcome [1] | Potency [2] | Potency [3] | Potency [4] | outcome [5] | outcome [7] | outcome [8] | Potency [10] | Potency [9]

CC(=O)OC(C)OC(=O)C(C)c1ccc(-c2ccccc2)c(F)c1 (centres undefined)
inactive: outcome [1] | Potency [2] | Potency [3] | Potency [4] | outcome [5] | outcome [6] | outcome [7] | outcome [8] | Potency [10] | Potency [9]

CC(C)(C)NC(N)=O
inactive: outcome [1] | Potency [2] | Potency [3] | Potency [4] | outcome [5] | outcome [6] | outcome [7] | outcome [8] | Potency [10] | Potency [9]

Nc1nnc(-c2cccc(Cl)c2Cl)c(N)n1
inactive: outcome [1] | Potency [2] | Potency [3] | outcome [5] | outcome [7] | outcome [8] | Potency [10] | Potency [9]

Cc1ccsc1/C=C/C1=NCCCN1C
inactive: outcome [1] | Potency [2] | Potency [3] | outcome [5] | outcome [7] | Potency [10] | Potency [9]

CC(COC(C)(C)C)OCCCO (centres undefined)
inactive: outcome [1] | Potency [2] | Potency [3] | outcome [5] | outcome [7] | outcome [8] | Potency [10]

CN(C)C(=O)CNC(=O)Cc1ccccc1
inactive: outcome [1] | Potency [2] | Potency [3] | outcome [5] | outcome [7] | outcome [8] | Potency [9]

O=S(=O)(O)CCN1CCN(CCO)CC1
inactive: outcome [1] | Potency [2] | Potency [3] | outcome [5] | outcome [7] | outcome [8] | Potency [10] | Potency [9]

CCCCN
inactive: outcome [1] | Potency [2] | Potency [3] | outcome [5] | Potency [10] | Potency [9]

OCCCCC(O)CO (centres undefined)
inactive: outcome [1] | Potency [2] | Potency [3] | outcome [5] | outcome [7] | outcome [8] | Potency [9]

Cc1ccc(C=O)cc1C
inactive: outcome [1] | Potency [2] | Potency [3] | outcome [5] | outcome [7] | outcome [8] | Potency [10] | Potency [9]

COc1cc(C(=S)N2CCOCC2)cc(OC)c1OC
inactive: outcome [1] | Potency [2] | Potency [3] | outcome [5] | outcome [7] | outcome [8] | Potency [10] | Potency [9]

N[C@@H](COP(=O)(O)O)C(=O)O
inactive: activity, negative = inhibition [1] 18.6% [at 19 µM] | activity change, negative = cytotoxicity [2] -2.46% [at 19 µM] | activity change, negative = cytotoxicity [3] 5.8% [at 19 µM] | activity change, negative = cytotoxicity [5] 9.58% [at 19 µM] | cAMP activity change [7] 0.501% [at 18.9 µM] | activity change, negative = inhibition [8] -0.736% [at 19 µM] | activity change, negative = cytotoxicity [10] 0.187% [at 19 µM] | activation [9] 0.26% [at 19 µM]

CC(C)OC(=O)CCCCC(=O)OC(C)C
inactive: outcome [1] | Potency [2] | Potency [3] | outcome [5] | outcome [6] | outcome [7] | outcome [8] | Potency [10] | Potency [9]

O=C1CC(c2ccc(Cl)cc2)CC(=O)N1
inactive: outcome [1] | Potency [2] | Potency [3] | outcome [6] | outcome [7] | outcome [8] | Potency [10] | Potency [9]

Cc1c(I)c(=O)n(-c2ccccc2)n1C
inactive: outcome [1] | Potency [2] | Potency [3] | outcome [5] | outcome [6] | outcome [7] | outcome [8] | Potency [10] | Potency [9]

COC(=O)CCCCCCCC(=O)OC
inactive: outcome [1] | Potency [2] | Potency [3] | outcome [5] | outcome [6] | outcome [7] | outcome [8] | Potency [10] | Potency [9]
